According to PubChem BioAssay (NCATS):
Inconclusive results are not listed. Calls of active or inactive are those of the source. Unless noted, calls follow the shape of the dose curve; as a rule, active = well fitted curve in the direction sought with a large enough effect; inconclusive = small, poorly fitted or top-dose-only effect, or another doubt; inactive = no such curve, though single readings can be large; an effect the other way counts as inactive or inconclusive.

Columns and labels:
[1] = biological target: Muscarinic acetylcholine receptor M1 (Rattus norvegicus) (UniProt P08482); assay: qHTS Assay for Antagonists of Acetylcholine Muscarinic M1 Receptor: Kinetic Measurement of Intracellular Calcium Response (AID 943);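 also: Fluo-4 calcium signal as peak divided by basal fluorescence over 4 min; series mostly up to about 35 µM; nearly all actives have a fitted effect of over 75% in size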
Chain of Muscarinic acetylcholine receptor M1 (Rattus norvegicus) (P08482 whole entry, looked up): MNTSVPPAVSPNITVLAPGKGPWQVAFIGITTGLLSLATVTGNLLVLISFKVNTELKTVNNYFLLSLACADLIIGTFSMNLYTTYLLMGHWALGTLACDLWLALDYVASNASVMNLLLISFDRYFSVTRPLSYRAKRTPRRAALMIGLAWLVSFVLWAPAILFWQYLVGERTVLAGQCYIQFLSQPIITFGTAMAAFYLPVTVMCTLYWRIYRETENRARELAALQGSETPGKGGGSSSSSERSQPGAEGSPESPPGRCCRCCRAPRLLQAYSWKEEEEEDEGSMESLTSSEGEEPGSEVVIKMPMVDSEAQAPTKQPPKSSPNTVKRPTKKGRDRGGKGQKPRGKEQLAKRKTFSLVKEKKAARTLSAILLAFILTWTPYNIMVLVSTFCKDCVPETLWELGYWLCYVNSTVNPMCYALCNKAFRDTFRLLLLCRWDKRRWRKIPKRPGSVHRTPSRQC
Summary of the method: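 Quantitative HTS in CHO-M1 (rat receptor) cells: 10 min compound exposure ahead of 100 nM carbachol, Fluo-4 fluorescence followed 4 min, value expressed as peak-to-basal ratio.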

[2] = biological target: Muscarinic acetylcholine receptor M1 (Rattus norvegicus) (UniProt P08482); assay: qHTS Assay for Antagonists of Acetylcholine Muscarinic M1 Receptor: Measurement of IP-One Response (AID 944); also: nearly all actives have a fitted effect of over 75% in size
Summary of the method: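 Antagonism was measured as loss of carbachol-driven (EC80) IP1 accumulation in CHO cells carrying rat M1, using a homogeneous IP-One TR-FRET kit read at 620 and 665 nm.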

[3] = biological target: Pyruvate kinase (Leishmania mexicana) (UniProt Q27686); assay: qHTS Validation Assay for Inhibitors of Leishmania Mexicana Pyruvate Kinase (AID 945)
Chain of Pyruvate kinase (Leishmania mexicana) (Q27686 2-499 E452W): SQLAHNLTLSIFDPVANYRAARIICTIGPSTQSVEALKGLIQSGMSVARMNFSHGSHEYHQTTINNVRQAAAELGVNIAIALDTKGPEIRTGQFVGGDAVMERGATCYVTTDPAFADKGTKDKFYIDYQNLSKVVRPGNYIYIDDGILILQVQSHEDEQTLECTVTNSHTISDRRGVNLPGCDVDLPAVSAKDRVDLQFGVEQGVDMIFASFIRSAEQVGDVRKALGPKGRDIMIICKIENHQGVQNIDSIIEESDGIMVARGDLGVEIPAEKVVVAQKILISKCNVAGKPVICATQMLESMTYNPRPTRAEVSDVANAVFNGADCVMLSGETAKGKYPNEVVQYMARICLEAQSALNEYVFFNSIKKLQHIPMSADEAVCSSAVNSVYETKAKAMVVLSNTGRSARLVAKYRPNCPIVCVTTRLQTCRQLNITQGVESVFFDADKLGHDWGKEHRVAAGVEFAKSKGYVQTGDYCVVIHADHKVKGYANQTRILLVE
Summary of the method: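 Compounds are tested as eight-point concentration series. Reactions contain 0.2 nM LmPYK E451W, 0.5 mM PEP, 0.1 mM ADP, 7 mM MgCl2 and 50 mM KCl at pH 7.2, run 1 h at room temperature, then read by PKLight luminescence.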

[4] = biological target: Pyruvate kinase PKM (Homo sapiens) (UniProt P14618); assay: qHTS Assay for Activators of Human Muscle Pyruvate Kinase (AID 954; active = well fitted curve in the direction sought with a large enough effect, not every such curve was filed as active)
Chain of Pyruvate kinase PKM (Homo sapiens) (P14618 whole entry, looked up): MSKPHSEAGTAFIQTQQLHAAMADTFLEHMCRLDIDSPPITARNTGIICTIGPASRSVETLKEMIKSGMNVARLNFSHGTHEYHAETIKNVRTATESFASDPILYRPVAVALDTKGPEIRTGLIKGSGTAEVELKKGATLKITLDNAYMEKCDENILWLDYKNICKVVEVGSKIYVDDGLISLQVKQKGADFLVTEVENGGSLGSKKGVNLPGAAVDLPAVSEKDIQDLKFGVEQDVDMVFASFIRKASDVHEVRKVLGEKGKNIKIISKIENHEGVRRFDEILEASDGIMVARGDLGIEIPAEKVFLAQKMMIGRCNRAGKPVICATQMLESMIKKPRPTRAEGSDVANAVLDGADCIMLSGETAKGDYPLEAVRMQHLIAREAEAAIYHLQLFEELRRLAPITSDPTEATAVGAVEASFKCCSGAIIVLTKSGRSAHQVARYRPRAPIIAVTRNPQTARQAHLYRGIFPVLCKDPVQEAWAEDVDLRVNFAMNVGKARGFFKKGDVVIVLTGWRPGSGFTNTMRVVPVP
Summary of the method: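 PKM2, human, >95% pure, 0.1 nM; PEP 0.5 mM (Km), ADP 0.1 mM; 50 mM imidazole pH 7.2, 50 mM KCl, 0.01% Tween 20, 0.05% BSA; 1 h RT; luciferase luminescence readout.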

[5] = Cell Viability - LYMP2-001 (AID 921);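 also: series mostly up to about 92 µM; cells exposed to compound for 24 h at 37 °C; nearly all actives have a fitted effect of over 70% in size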
Summary of the method: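 Human lymphoblastoid LYMP2-001 cells, 2500 per well, in complete medium, treated 24 h at 37 C. Viability from cellular ATP by CellTiter-Glo luminescence; AC50 from Hill-equation fits of qHTS concentration-response.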

[6] = MultiTox-Fluor Cytotoxicity Assay - LYMP1-001 - Dead Cells (AID 946)
Summary of the method: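 Seed 2500 LYMP1-001 cells/well, incubate 5 hr at 37 C; add compound, 16 hr at 37 C; add MultiTox-Fluor reagent, 60 min RT; read dead-cell fluorescence Ex/Em=485/520. Normalize to DMSO and 15 uM tetraoctylammonium bromide.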

[7] = MultiTox-Fluor Cytotoxicity Assay - LYMP1-001 - Live Cells (AID 947)
[8] = Cell Viability - LYMP1-002 - Assay at 16 hr (AID 948)
Summary of the method: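 LYMP1-002 human lymphoblastoid cells, 2500/well, were treated with compounds for 16 hr at 37 C in complete medium. Viability was read as intracellular ATP by CellTiter-Glo luminescence, and AC50 was derived from a Hill fit to concentration-response data.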

[9] = MultiTox-Fluor Cytotoxicity Assay - LYMP1-002 - Live Cells (AID 955);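 also: cells exposed to compound for 16 hours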
Summary of the method: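 In this qHTS viability format, lymphoblastoid cells (LYMP1-002, human) received compound for 16 hr at 37 C. Fluorogenic GF-AFC cleavage by viable cells was detected at 405/510 nm after 1 h at room temperature.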

[10] = Confirmation and Secondary Assay for Modulators of Hemoglobin Beta Chain Splicing at IVS2 705 locus (AID 930);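 also: HeLa cells stably expressing the EGFP-705 splicing reporter; GFP fluorescence per well restored by corrected splicing of the IVS2-705 intron in EGFP; series mostly up to about 46 µM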
Summary of the method: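 Fluorescence gain (488 nm laser, 500-520 nm PMT) reflects restored correct splicing of a mutant IVS2-705 intron inside EGFP in stably transfected HeLa cells after 2-day compound treatment.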

Measured: outcome

C[C@]1(C2CCCC2)Cc2cc(OCC(=O)O)c(Cl)c(Cl)c2C1=O
inactive: [1] | [2] | [3] | [4]

COc1ccc(CCC(=O)c2c(O)cc(O[C@@H]3O[C@H](CO)[C@@H](O)[C@H](O)[C@H]3O[C@@H]3O[C@@H](C)[C@H](O)[C@@H](O)[C@H]3O)cc2O)cc1O
inactive: [5] | [6] | [7] | [8] | [9]

C=C1C[C@]23C[C@@]1(O)CC[C@H]2[C@@]12C=C[C@H](O)[C@@](C)(C(=O)O1)[C@H]2[C@@H]3C(=O)O
inactive: [5] | [6] | [7] | [8] | [9]

CCOC(=O)C(CCc1ccccc1)NC(C)C(=O)N1Cc2ccccc2CC1C(=O)O (stereo not given)
inactive: [10]

O=C(/C=C/C=C/c1ccc2c(c1)OCO2)N1CCCCC1
inactive: [10]

CC(C)C[C@H](NC(=O)[C@@H]1O[C@H]1C(=O)O)C(=O)NCCCCN=C(N)N
inactive: [1] | [2] | [3] | [4]
